Measurements as given in PubChem BioAssay (EPA / NIEHS).
Where “and” joins values, the source holds several entries; their conditions need not be identical. Identical values can stand only once. Inconclusive results are not listed. More than one record can exist for a structure, and the calls need not agree. Calls of active or inactive are those of the source. How the source made its calls, unless noted: active means hit-call score of the fitted dose curve at least 0.9, where 1 is the maximum; inactive means score below 0.9.

Assays:
[1] = read-out: TIMP metallopeptidase inhibitor 2 (TIMP2), TIMP2 (gene 7077); assay: BSK_hDFCGF_TIMP2: BioMAP Diversity Plus: hDFCGF Assay for TIMP metallopeptidase inhibitor 2 (TIMP2) Biomarker Activity (AID 2284289); conditions: primary human foreskin fibroblasts
Procedure, shortened: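 Primary human foreskin fibroblasts in the hDFCGF system, dosed for 24 h; TIMP-2 level measured by ELISA, fitted in the positive direction against DMSO; cytotoxicity checked in parallel by sulforhodamine B total protein staining.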

[2] = read-out: Interleukin-1 alpha (IL1a), IL1A (gene 3552); assay: BSK_IMphg_IL1a: BioMAP Diversity Plus: IMphg Assay for Interleukin-1 alpha (IL1a) Biomarker Activity (AID 2284290); conditions: primary human endothelial cells with macrophages
Procedure, shortened: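 Human venular endothelial cells co-cultured with macrophages, IMphg system. IL-1α is measured by ELISA 24 h after dosing and fitted in the positive direction against DMSO. Cytotoxicity is assessed by SRB staining of parallel cultures.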

[3] = read-out: E-selectin (Homo sapiens) (UniProt P16581); assay: BSK_IMphg_ESelectin: BioMAP Diversity Plus: IMphg Assay for Eselectin Biomarker Activity (AID 2284291); conditions: primary human endothelial cells with macrophages
Procedure, shortened: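 Human venular endothelial cell–macrophage co-culture, E-selectin measured by ELISA 24 h after chemical dosing. Signal fitted in the positive direction against DMSO as negative control and baseline.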

[4] = BSK_IMphg_SRB: Viability Assessment in the BioMAP Diversity Plus: IMphg Assay (AID 2284292); conditions: primary human endothelial cells with macrophages;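 further: measured one day after compound addition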
Procedure, shortened: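 Human venular endothelial cells with macrophages, 24 h after chemical dosing; total protein by 0.1% SRB staining after 10% TCA fixation, read at 560 nm. Positive-direction fitting versus DMSO baseline.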

[5] = read-out: Macrophage colony-stimulating factor (MCSF), CSF1 (gene 1435); assay: BSK_IMphg_MCSF: BioMAP Diversity Plus: IMphg Assay for Macrophage colony-stimulating factor (MCSF) Biomarker Activity (AID 2284293); conditions: primary human endothelial cells with macrophages
Procedure, shortened: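 Co-culture of human venular endothelial cells and macrophages, 24 hours of chemical exposure. M-CSF quantified by ELISA, with parallel SRB total-protein staining for cytotoxicity; activity fitted relative to DMSO.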

[6] = BSK_IMphg_SRB.Mphg: Macrophage Viability Assessment in the BioMAP Diversity Plus: IMphg Assay (AID 2284295); conditions: primary human endothelial cells with macrophages
Procedure, shortened: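 Venular endothelial cells co-cultured with macrophages, read 24 h after dosing. Total protein measured by 0.1% SRB staining after 10% TCA fixation, absorbance at 560 nm. Fitted in positive direction against DMSO baseline.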

[7] = read-out: Thrombomodulin, THBD (gene 7056); assay: BSK_LPS_Thrombomodulin: BioMAP Diversity Plus: LPS Assay for Thrombomodulin Biomarker Activity (AID 2284296); conditions: primary human HUVEC with PBMC
Procedure, shortened: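 Human umbilical vein endothelial cells co-cultured with PBMC and stimulated with LPS; cell-surface thrombomodulin measured by ELISA 24 hours after compound. Gain or loss versus DMSO; cytotoxicity checked by SRB staining in parallel cultures.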

[8] = read-out: CD69, CD69 (gene 969); assay: BSK_LPS_CD69: BioMAP Diversity Plus: LPS Assay for CD69 Biomarker Activity (AID 2284303); conditions: primary human HUVEC with PBMC
Procedure, shortened: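 Human umbilical vein endothelial cells co-cultured with PBMC under LPS stimulation, chemical exposure 24 h; cell-surface CD69 measured by ELISA and fitted in the positive direction versus DMSO.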

[9] = test system: TTR (gene 7276); assay: CCTE_GLTED_hTTR_0.5uM: CCTE's human Transthyretin (hTTR) Inhibition Assay, with 0.5uM TTR, Great Lakes Toxicology and Ecology Division (GLTED) Lab (AID 2284320)
Procedure, shortened: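 Cell-free displacement assay in which human TTR at 0.5 uM was incubated with test chemical for 2 h. Displacement of the ANSA probe was read by fluorescence at 380 nm excitation/475 nm emission. Loss of signal was fitted in the positive direction versus DMSO.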

[10] = Tanguay_ZF_120hpf_CRAN: Oregon State University Tanguay Lab 120 Hour Post-fertilization zebrafish Assay for Craniofacial Malformation (AID 2284397)
Procedure, shortened: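 Dechorionated Tropical 5D wild-type zebrafish embryos, one per well, were statically exposed from 6 to 120 hpf at 28C in 0.64% DMSO, with 5uM trimethyltin chloride as positive control. Craniofacial malformation was scored present/absent by brightfield microscopy, relative to DMSO.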

[11] = Tanguay_ZF_120hpf_AXIS: Oregon State University Tanguay Lab 120 Hour Post-fertilization zebrafish Assay for Axial Malformation (AID 2284398)
Procedure, shortened: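 Dechorionated 5D wild-type zebrafish embryos exposed statically, one per well, from 6 to 120 hpf at 28C, 0.64% DMSO. Axial malformation scored as present/absent by brightfield microscopy at 120 hpf; dead embryos not scored.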

[12] = Tanguay_ZF_120hpf_EDEM: Oregon State University Tanguay Lab 120 Hour Post-fertilization zebrafish Assay for Edema Malformation (AID 2284400)
Procedure, shortened: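 Dechorionated Tropical 5D wild-type embryos, one per well, statically exposed from 6 to 120 hpf at 28C in 0.64% DMSO. Edema scored present/absent by brightfield microscopy at 120 hpf; dead embryos not scored; fit versus DMSO.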

[13] = CCTE_Mundy_HCI_iCellGluta_NOG_NeuriteLength: CCTE's Neurite Outgrowth Assay in iCellGluta cells for Neurite Length, Mundy Lab (AID 2284318; active means hit-call score of the fitted dose curve at least 0.9, where 1 is the maximum)
Procedure, shortened: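 Automated high-content imaging of betaIII-tubulin (Alexa Fluor-488) and Hoechst-stained cells gave neurite length, normalized to the DMSO baseline.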

[14] = CCTE_Mundy_HCI_iCellGluta_NOG_NeuriteCount: CCTE's Neurite Outgrowth Assay in iCellGluta cells for Neurite Count, Mundy Lab (AID 2284342; active means hit-call score of the fitted dose curve at least 0.9, where 1 is the maximum;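 further: chemical exposure about 48 hours starting 2 hours after plating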)
[15] = test system: IYD (gene 389434); assay: CCTE_GLTED_hIYD: CCTE's human Iodotyrosine Deiodinase (xIYD) Inhibition Assay, Great Lakes Toxicology and Ecology Division (GLTED) Lab (AID 2284317; active means hit-call score of the fitted dose curve at least 0.9, where 1 is the maximum;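 further: cell-free human IYD enzyme made in baculovirus insect cells; iodide freed from monoiodotyrosine measured by cerium arsenite color change at 420 nm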)
Procedure, shortened: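 Human IYD expressed in a baculovirus-insect cell system was incubated 3 h with monoiodotyrosine and test chemical. Released iodide, separated on Dowex columns, was quantified by the Sandell-Kolthoff reaction at 420 nm; plates were normalized to MNT and DMSO/NaOH controls.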

[16] = test system: SERPINA7 (gene 6906); assay: CCTE_GLTED_hTBG: CCTE's human Thyroxine-binding Globulin (TBG) Inhibition Assay, Great Lakes Toxicology and Ecology Division (GLTED) Lab (AID 2284343; active means hit-call score of the fitted dose curve at least 0.9, where 1 is the maximum;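 further: active chemicals lower fluorescence versus DMSO baseline by displacing probe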)
Procedure, shortened: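 Cell-free binding assay in which human TBG is incubated with test chemical for 2 hours and displacement of the fluorescent probe ANSA is read at 380 nm excitation/475 nm emission. Activity is fitted against DMSO as the negative control.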

[17] = CCTE_Deisenroth_5AR_NBTE_donor: CCTE's 5alpha-reductase NanoBRET Target Engagement Assay […], Deisenroth Lab (AID 2284319); conditions: actives raise or lower the signal
Procedure, shortened: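 In this secondary endpoint, donor luminescence from SRD5A2-NanoLuc in transfected HEK293T flags artifacts. Test chemical (10 nM - 29.9 uM) is present five hours, tracer the last two; mock-tracer wells run plate-matched; data fitted bidirectionally against DMSO.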

[18] = CCTE_Deisenroth_5AR_NBTE_acceptor: CCTE's 5alpha-reductase NanoBRET Target Engagement Assay - Autofluorescence Screen, Deisenroth Lab (AID 2284321); conditions: actives raise or lower the signal;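 further: compound fluorescence in the acceptor channel under 460 nm excitation flags autofluorescence artifacts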
Procedure, shortened: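 Acceptor-channel fluorescence flags artifacts, with excitation fixed at 460 nm. Nominal 100 uM chemical samples were read in triplicate runs, and signal changes were fitted in both directions relative to DMSO.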

[19] = test system: SRD5A2 (gene 6716); assay: CCTE_Deisenroth_5AR_NBTE_ratio: CCTE's 5alpha-reductase NanoBRET Target Engagement Assay - Ratio, Deisenroth Lab (AID 2284322); conditions: actives raise or lower the signal
Procedure, shortened: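 Reverse-transfect HEK293T with pNLF1-C-SRD5A2, express 20 h. Pre-incubate cells with chemical 3 h (8-point series, 10 nM - 29.9 uM, duplicate). Add testosterone tracer, 2 h more. Add substrate/inhibitor, read donor and acceptor emission.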

Measured: AC50

E-selectin (Homo sapiens), sequence (P16581 whole entry, looked up): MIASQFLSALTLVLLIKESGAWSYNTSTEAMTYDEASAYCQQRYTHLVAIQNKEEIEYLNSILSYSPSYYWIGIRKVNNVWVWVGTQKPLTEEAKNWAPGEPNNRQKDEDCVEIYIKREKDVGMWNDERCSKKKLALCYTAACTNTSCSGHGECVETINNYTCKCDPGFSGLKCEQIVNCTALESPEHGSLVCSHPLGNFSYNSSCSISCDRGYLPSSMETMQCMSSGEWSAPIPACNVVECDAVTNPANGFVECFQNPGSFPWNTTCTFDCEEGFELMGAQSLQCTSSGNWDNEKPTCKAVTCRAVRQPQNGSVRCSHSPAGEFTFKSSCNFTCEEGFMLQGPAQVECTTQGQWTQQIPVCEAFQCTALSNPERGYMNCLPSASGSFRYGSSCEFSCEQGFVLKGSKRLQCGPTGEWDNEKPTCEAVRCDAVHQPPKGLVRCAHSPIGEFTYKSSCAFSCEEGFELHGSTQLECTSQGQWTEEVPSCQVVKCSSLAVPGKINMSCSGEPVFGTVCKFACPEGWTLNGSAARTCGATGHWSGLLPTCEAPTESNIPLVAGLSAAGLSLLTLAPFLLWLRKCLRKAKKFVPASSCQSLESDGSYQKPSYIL

C=CC(=O)OCCC(F)(F)C(F)(F)C(F)(F)C(F)(F)F
active: [1] 2.55 µM
inactive: [1] | [2] | [3] | [4] | [5] | [6] | [7] | [8] | [9] | [10] | [11] | [12]

O=C(O)CCC(F)(F)C(F)(F)C(F)(F)F
active: [9] 17.6 µM
inactive: [1] | [2] | [3] | [4] | [5] | [6] | [7] | [8] | [13] | [14] | [10] | [11] | [12]

CCN(CCO)S(=O)(=O)C(F)(F)C(F)(F)C(F)(F)C(F)(F)C(F)(F)C(F)(F)C(F)(F)C(F)(F)F
inactive: [1] | [2] | [5] | [6] | [13] | [14] | [10] | [11] | [12]
active: [3] 5.54 µM and 6.2 µM | [4] 30 µM | [6] 44.2 µM | [7] 16.6 µM and 13.5 µM | [8] 8.1 µM and 7.79 µM

FC(F)(F)C(F)(F)C(F)(F)CC1CO1 (stereo unspecified)
active: [1] 1.97 µM
inactive: [1] | [2] | [3] | [4] | [5] | [6] | [7] | [8] | [10] | [11] | [12]

CNS(=O)(=O)C(F)(F)C(F)(F)C(F)(F)C(F)(F)C(F)(F)C(F)(F)C(F)(F)C(F)(F)F
active: [1] 7.96 µM | [2] 6.58 µM and 9.9 µM | [3] 5.55 µM and 8.07 µM | [9] 1.34 µM | [12] 47.8 µM
inactive: [1] | [4] | [5] | [6] | [7] | [8] | [10] | [11]

O=S(=O)(Cl)C(F)(F)C(F)(F)C(F)(F)C(F)(F)C(F)(F)C(F)(F)C(F)(F)C(F)(F)F
active: [15] 100 µM | [9] 0.234 µM
inactive: [1] | [2] | [3] | [4] | [5] | [6] | [7] | [8] | [10] | [11] | [12]

OCC(O)CC(F)(F)C(F)(F)C(F)(F)C(F)(F)C(F)(F)C(F)(F)C(F)(F)C(F)(F)F (stereo unspecified)
active: [10] 6.76 µM | [11] 6.61 µM | [12] 5.23 µM
inactive: [1] | [2] | [3] | [4] | [5] | [6] | [7] | [8]

CCC(Cc1c(I)cc(I)c(N)c1I)C(=O)O (stereo unspecified)
active: [16] 43.1 µM

OC(O)C(F)(F)C(F)(F)F
inactive: [1] | [2] | [3] | [4] | [5] | [6] | [7] | [8] | [10] | [11] | [12]

NC(=O)C(F)(F)C(F)(F)C(F)(F)F
inactive: [1] | [2] | [3] | [4] | [5] | [6] | [7] | [8] | [10] | [11] | [12]

CCCCCCCCn1sc(Cl)c(Cl)c1=O
active: [15] 100 µM

CC(C)Nc1ccc(NC(C)C)c2c1C(=O)c1ccccc1C2=O
inactive: [17] | [18]
active: [19] 3.06 µM

C=C(C)C(=O)OCC(F)(F)C(F)(F)C(F)(F)C(F)F
active: [9] 19 µM
inactive: [1] | [2] | [3] | [4] | [5] | [6] | [7] | [8]

O=C(c1ccccc1)c1ccc(O)cc1O
active: [16] 9.12 µM

CCCCCCCC/C=C\CCCCCCCC(=O)OCC(O)CO (stereo unspecified)
active: [15] 68.1 µM

CCN=C1C=CC(=C(c2ccc(N(CC)CC)cc2)c2ccc(N(CC)CC)cc2)c2ccccc21
active: [1] 677 nM and 195 nM | [8] 1.16 µM and 1.01 µM | [17] 6.95 µM | [18] 2.24 µM | [19] 0.166 µM | [16] 4.51 µM
inactive: [7]

OCC(F)(F)C(F)(F)C(F)(F)CO
inactive: [1] | [2] | [3] | [4] | [5] | [6] | [7] | [8] | [10] | [11] | [12]
